# Source: PubChem BioAssay (EPA / NIEHS)
# Activity calls are given as the source filed them. Rule for the calls: active = hit-call score of the fitted dose curve at least 0.9, where 1 is the maximum; inactive = score below 0.9.
# Assays:
# [1] = ATG_CRE_CIS: Attagene CIS-FACTORIAL HepG2 Assay for human cAMP Responsive Element (CRE) binding protein 3 (AID 2282926); details: HepG2 CRE cis-reporter, Attagene multiplexed mRNA; actives raise or lower the signal
# Outline: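 HepG2 cells transiently transfected with cis-element-driven multiple reporter transcription units; CRE reporter mRNA measured 24 h after dosing by RT-PCR, 6-FAM labelling, HpaI digestion and capillary electrophoresis. Bidirectional fit versus DMSO baseline.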
# [2] = target: CCAAT/enhancer-binding protein beta (Homo sapiens) (UniProt P17676); experiment: ATG_C_EBP_CIS: Attagene CIS-FACTORIAL HepG2 Assay for human CCAAT/Enhancer Binding Protein (C/EBP) beta (AID 2282927); details: HepG2 Attagene cis-factorial transcription factor reporter; actives raise or lower the signal
# Chain of CCAAT/enhancer-binding protein beta (Homo sapiens) (P17676 whole entry, looked up): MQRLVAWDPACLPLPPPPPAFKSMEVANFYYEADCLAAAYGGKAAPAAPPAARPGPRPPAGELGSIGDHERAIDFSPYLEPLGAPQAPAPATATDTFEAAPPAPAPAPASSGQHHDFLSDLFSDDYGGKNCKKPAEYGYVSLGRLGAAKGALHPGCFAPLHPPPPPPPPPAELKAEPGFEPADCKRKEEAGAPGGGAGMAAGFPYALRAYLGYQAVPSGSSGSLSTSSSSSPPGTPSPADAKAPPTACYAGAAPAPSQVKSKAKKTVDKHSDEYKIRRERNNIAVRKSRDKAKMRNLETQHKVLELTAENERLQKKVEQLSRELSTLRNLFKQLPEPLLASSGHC
# Outline: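 HepG2 transiently transfected with multiplexed reporter units under cis-regulatory promoters reporting endogenous C/EBPb activity. After 24 h exposure, reporter mRNA assayed by RT-PCR, fluorescent labelling, HpaI digestion and capillary electrophoresis; bidirectional fitting versus DMSO.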
# [3] = ATG_CMV_CIS: Attagene CIS-FACTORIAL HepG2 Assay for human CMV (Internal Marker) (AID 2282928); details: HepG2 CMV promoter reporter, transcription factor profiling; actives raise or lower the signal;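 note: endpoint acts as a background internal control marker rather than a target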
# Outline: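 Endogenous transcription factor activity read in HepG2 via transfected cis-promoter reporter units. After 24 h dosing, reporter mRNA measured by RT-PCR/capillary electrophoresis; gain or loss of signal fit relative to DMSO.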
# [4] = ATG_DR4_LXR_CIS: Attagene CIS-FACTORIAL HepG2 Assay for human Liver X Receptor (LXR), DR4 submotif (AID 2282929); details: HepG2 Attagene DR4 cis-reporter, mRNA transcription; actives raise or lower the signal
# Outline: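 Fluorescence intensity of labelled reporter cDNA fragments, separated by capillary electrophoresis, gives the signal. HepG2 cells bearing cis-regulated reporter constructs were treated 24 h; activity fitted bidirectionally relative to DMSO negative control.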
# [5] = target: Aryl hydrocarbon receptor (Homo sapiens) (UniProt P35869); experiment: ATG_Ahr_CIS: Attagene CIS-FACTORIAL HepG2 Assay for human Aryl Hydrocarbon Receptor (Ahr) (AID 2282930); details: HepG2 AhR cis-factorial reporter transcription; actives raise or lower the signal
# Chain of Aryl hydrocarbon receptor (Homo sapiens) (P35869 whole entry, looked up): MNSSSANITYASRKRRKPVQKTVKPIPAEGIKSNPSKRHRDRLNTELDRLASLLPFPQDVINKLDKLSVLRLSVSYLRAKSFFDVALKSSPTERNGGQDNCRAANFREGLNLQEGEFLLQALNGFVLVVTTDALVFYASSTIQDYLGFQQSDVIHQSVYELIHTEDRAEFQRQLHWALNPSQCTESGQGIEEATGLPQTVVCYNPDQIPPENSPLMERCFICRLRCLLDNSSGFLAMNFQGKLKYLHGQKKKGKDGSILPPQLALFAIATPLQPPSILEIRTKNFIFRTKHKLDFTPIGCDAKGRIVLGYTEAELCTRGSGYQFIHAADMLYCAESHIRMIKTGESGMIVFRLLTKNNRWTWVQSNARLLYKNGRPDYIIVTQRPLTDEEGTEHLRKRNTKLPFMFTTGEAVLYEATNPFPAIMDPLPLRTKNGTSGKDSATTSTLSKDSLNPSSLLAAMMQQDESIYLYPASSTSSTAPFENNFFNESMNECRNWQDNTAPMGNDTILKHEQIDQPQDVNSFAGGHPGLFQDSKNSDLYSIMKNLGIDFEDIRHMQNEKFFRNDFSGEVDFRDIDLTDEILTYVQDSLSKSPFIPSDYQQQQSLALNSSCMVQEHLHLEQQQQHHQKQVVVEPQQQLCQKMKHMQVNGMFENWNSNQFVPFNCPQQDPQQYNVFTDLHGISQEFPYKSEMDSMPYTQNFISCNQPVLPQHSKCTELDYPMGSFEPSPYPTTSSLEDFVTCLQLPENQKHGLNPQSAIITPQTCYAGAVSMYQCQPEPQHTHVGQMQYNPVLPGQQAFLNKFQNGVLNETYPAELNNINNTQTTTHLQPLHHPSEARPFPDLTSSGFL
# Outline: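 HepG2 cells transiently transfected with cis-element-driven multiplexed reporter units; endogenous AhR activity read as reporter mRNA 24 h after dosing, via RT-PCR, 6-FAM labelling, HpaI digestion and capillary electrophoresis. Bidirectional fit relative to DMSO.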
# [6] = ATG_AP_1_CIS: Attagene CIS-FACTORIAL HepG2 Assay for human Activator Protein 1 (AP-1) (AID 2282931); details: HepG2 Attagene cis-factorial AP-1 reporter mRNA; actives raise or lower the signal
# Outline: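 Multiplexed HepG2 reporter assay, 24 h dosing. mRNA induction detected by RT-PCR plus capillary electrophoresis. Activity fitted in both directions against DMSO.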
# [7] = ATG_AP_2_CIS: Attagene CIS-FACTORIAL HepG2 Assay for human Activator Protein 2 (AP-2) (AID 2282932); details: HepG2 AP-2 cis-reporter, Attagene transcription factor profiling; actives raise or lower the signal
# Outline: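 Multiplexed mRNA reporter assay in HepG2: cis-regulated units report endogenous factor activity after 24 h treatment. Fluorescence from capillary electrophoresis of RT-PCR products gives the signal, with DMSO as baseline.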
# [8] = ATG_BRE_CIS: Attagene CIS-FACTORIAL HepG2 Assay for human Bone Morphogenetic Protein (BMP) Response Element (BRE) (AID 2282933); details: HepG2 BMP response element reporter, Attagene transcription factor profiling; actives raise or lower the signal
# Outline: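 After a 24 h chemical treatment, transiently transfected HepG2 cells were lysed for RNA; reporter transcripts were quantified by fluorescent RT-PCR and capillary electrophoresis, normalised to DMSO.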
# [9] = target: Retinoic acid receptor alpha (Homo sapiens) (UniProt P10276); experiment: ATG_DR5_RAR_CIS: Attagene CIS-FACTORIAL HepG2 Assay for human Retinoic Acid Receptor Alpha (RARE), DR5 submotif (AID 2282934); details: HepG2 Attagene cis-factorial RARE DR5 reporter, mRNA; actives raise or lower the signal;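 for AC50: reporter responds to endogenous RAR alpha beta and gamma in HepG2 not RARA alone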
# Chain of Retinoic acid receptor alpha (Homo sapiens) (P10276 whole entry, looked up): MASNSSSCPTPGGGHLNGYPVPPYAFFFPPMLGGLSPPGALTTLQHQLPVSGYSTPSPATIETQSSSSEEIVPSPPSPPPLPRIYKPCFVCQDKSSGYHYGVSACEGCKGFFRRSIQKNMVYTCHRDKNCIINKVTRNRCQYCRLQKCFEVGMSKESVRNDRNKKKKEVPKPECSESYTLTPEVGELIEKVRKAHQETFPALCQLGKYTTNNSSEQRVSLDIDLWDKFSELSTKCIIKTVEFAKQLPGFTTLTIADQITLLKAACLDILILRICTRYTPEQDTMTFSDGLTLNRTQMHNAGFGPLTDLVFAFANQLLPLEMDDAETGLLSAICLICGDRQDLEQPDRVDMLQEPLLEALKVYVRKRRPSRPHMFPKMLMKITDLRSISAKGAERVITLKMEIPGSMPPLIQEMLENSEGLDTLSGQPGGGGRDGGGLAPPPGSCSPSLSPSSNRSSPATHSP
# Outline: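 HepG2 cells transiently transfected with multiplexed reporter units; DR5 cis-element drives reporter through endogenous transcription factors. After 24 h dosing, reporter mRNA quantified by RT-PCR, fluorescent labeling, HpaI digestion and capillary electrophoresis; bidirectional fitting versus DMSO.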
# [10] = target: Transcription factor E2F1 (Homo sapiens) (UniProt Q01094); experiment: ATG_E2F_CIS: Attagene CIS-FACTORIAL HepG2 Assay for human E2F Transcription Factor 1 (AID 2282935); details: HepG2 Attagene cis-reporter, E2F reporter RNA transcripts; actives raise or lower the signal
# Chain of Transcription factor E2F1 (Homo sapiens) (Q01094 whole entry, looked up): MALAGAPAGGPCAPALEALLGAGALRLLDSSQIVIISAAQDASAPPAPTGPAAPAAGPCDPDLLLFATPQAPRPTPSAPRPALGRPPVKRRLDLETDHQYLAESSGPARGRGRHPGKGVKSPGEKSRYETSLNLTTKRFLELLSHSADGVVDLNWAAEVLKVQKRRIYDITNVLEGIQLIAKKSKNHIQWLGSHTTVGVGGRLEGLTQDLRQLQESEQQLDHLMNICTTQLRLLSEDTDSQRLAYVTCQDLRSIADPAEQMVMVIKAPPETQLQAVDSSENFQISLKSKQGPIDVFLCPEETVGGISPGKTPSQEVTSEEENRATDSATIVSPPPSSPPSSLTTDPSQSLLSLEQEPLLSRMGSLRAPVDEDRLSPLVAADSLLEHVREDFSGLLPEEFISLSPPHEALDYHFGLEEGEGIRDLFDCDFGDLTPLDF
# Outline: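 Measures reporter transcript levels via RT-PCR with capillary electrophoresis detection in HepG2 cells harboring cis-regulated reporter units; 24 h post-dose; bidirectional curve fitting with DMSO as baseline.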
SMILES,outcome [1],outcome [2],outcome [3],outcome [4],outcome [5],outcome [6],outcome [7],outcome [8],AC50 [9],outcome [10],outcome [9],AC50 [5],AC50 [3],AC50 [1],AC50 [4],AC50 [2],AC50 [6]
CCCCCCCCO,inactive,inactive,inactive,inactive,inactive,inactive,inactive,inactive,25.3 µM (active),inactive,–,–,–,–,–,–,–
On1ccccc1=S,inactive,inactive,inactive,inactive,inactive,inactive,inactive,inactive,–,inactive,inactive,–,–,–,–,–,–
Clc1nc(Cl)c(Cl)c(Cl)c1Cl,inactive,inactive,inactive,inactive,inactive,inactive,inactive,inactive,–,inactive,inactive,–,–,–,–,–,–
CCCCC(CC)COC(=O)c1ccc(C(=O)OCC(CC)CCCC)cc1 (stereo not given),inactive,inactive,inactive,inactive,–,inactive,inactive,inactive,–,inactive,inactive,66 µM (active),–,–,–,–,–
COc1ccc(-n2nc(C(F)F)cc2-c2ccc(S(C)=O)cc2)cc1 (stereo not given),inactive,inactive,–,inactive,inactive,inactive,inactive,inactive,–,inactive,inactive,–,5.24 µM (active),–,–,–,–
C[C@](N)(Cc1ccc(O)c(O)c1)C(=O)O,inactive,inactive,inactive,inactive,inactive,inactive,inactive,inactive,–,inactive,inactive,–,–,–,–,–,–
COCCOc1cc2cc(C(=O)NC3CCN(C(C)C)CC3)n(CC(=O)Nc3ccc(Cl)cn3)c2cn1,–,inactive,inactive,–,–,inactive,inactive,inactive,50.4 µM (active),inactive,–,6.53 µM (active),–,100 µM (active),71.6 µM (active),–,–
Cc1ccc(N)cc1O,inactive,inactive,inactive,inactive,–,inactive,inactive,inactive,–,inactive,inactive,2.56 µM (active),–,–,–,–,–
CCOC(=O)c1ccc(C2CCC(NC[C@H](O)COc3ccc(O)c(NS(C)(=O)=O)c3)CC2)cc1 (stereo not given in full),–,–,inactive,–,inactive,–,inactive,inactive,51.4 µM (active),inactive,–,–,–,51.8 µM (active),60 µM (active),51.1 µM (active),51.5 µM (active)
Cn1cnc([N+](=O)[O-])c1Sc1ncnc2nc[nH]c12,inactive,inactive,–,inactive,inactive,–,inactive,inactive,–,inactive,inactive,–,35.3 µM (active),–,–,–,28.1 µM (active)
C=CC(=C)CCC=C(C)C,inactive,inactive,inactive,inactive,–,inactive,inactive,inactive,–,inactive,inactive,67.1 µM (active),–,–,–,–,–
